{"source": "the OligoGym collection", "data": [{"molecular_target": "CCDC102B", "test": "pooled miR-30 sensor sort-seq; sequence = guide strand", "settings": "shRNA", "values": [{"sequence": "TTATTCTGAGTTGTCTTCCTTC", "sensor-assay potency score (higher = more potent)": 0.72}, {"sequence": "TAATCTATTTTTCTTATCCAAA", "sensor-assay potency score (higher = more potent)": -1.3}, {"sequence": "TTTGTGACATCTTGAAATCAGG", "sensor-assay potency score (higher = more potent)": -1.26}, {"sequence": "TTCACCTGGATCTTCAGCCTTC", "sensor-assay potency score (higher = more potent)": 0.0425}, {"sequence": "TTGTTGAATAAATCAACACCAT", "sensor-assay potency score (higher = more potent)": -0.659}, {"sequence": "TTCAGCTCGAACTTTACTCCAT", "sensor-assay potency score (higher = more potent)": 0.199}, {"sequence": "TTGATGATTGTTGCATCTGGAA", "sensor-assay potency score (higher = more potent)": -0.905}, {"sequence": "TTTGTTAATACAACCTGCCATC", "sensor-assay potency score (higher = more potent)": -1.01}, {"sequence": "TTGCATTTCATCATTATGTTGA", "sensor-assay potency score (higher = more potent)": 0.234}, {"sequence": "TTAACTCACAAATCACTCTGTC", "sensor-assay potency score (higher = more potent)": 0.63}, {"sequence": "TAACATTAGCTTCTAATGCCTC", "sensor-assay potency score (higher = more potent)": -0.718}]}, {"molecular_target": "CCDC105", "test": "pooled miR-30 sensor sort-seq; sequence = guide strand", "settings": "shRNA", "values": [{"sequence": "TTCGCTGAGCCTGTGGTCGGTG", "sensor-assay potency score (higher = more potent)": -0.476}, {"sequence": "TTTGCCATTTCTACCAAGGTGT", "sensor-assay potency score (higher = more potent)": -0.502}, {"sequence": "TTCAGCTCCAAGGTCTCGCTCG", "sensor-assay potency score (higher = more potent)": -0.194}, {"sequence": "TAATCTTTCCTTCAGCTCCAAG", "sensor-assay potency score (higher = more potent)": -0.875}, {"sequence": "TTGCGCACTTCGCTGAGCCTGT", "sensor-assay potency score (higher = more potent)": -0.764}, {"sequence": "TTAATCTTTCCTTCAGCTCCAA", "sensor-assay potency score (higher = more potent)": 0.0783}, {"sequence": "TATCTGCAGCTGTTGCTCCCGG", "sensor-assay potency score (higher = more potent)": -0.913}, {"sequence": "TTTTCTGACCCTGTGTGCGTGG", "sensor-assay potency score (higher = more potent)": -0.545}, {"sequence": "TTGGACTCGACCAACAACCGCT", "sensor-assay potency score (higher = more potent)": -0.0723}, {"sequence": "TATATTTCGTACACCGGAGGAT", "sensor-assay potency score (higher = more potent)": 0.16}, {"sequence": "TTTTTCCATATCTCTCTCCATT", "sensor-assay potency score (higher = more potent)": -1.2}, {"sequence": "TTGAGTAGGACCTCTGATTTTT", "sensor-assay potency score (higher = more potent)": -1.1}]}, {"molecular_target": "CCDC111", "test": "pooled miR-30 sensor sort-seq; sequence = guide strand", "settings": "shRNA", "values": [{"sequence": "TTGTCGATGAAATAGTCTCCAG", "sensor-assay potency score (higher = more potent)": -1.27}, {"sequence": "TTTGATGATTTATATAGCCGAA", "sensor-assay potency score (higher = more potent)": -0.728}, {"sequence": "TAAACCAGTAATTCTTCTGGGA", "sensor-assay potency score (higher = more potent)": 0.0581}, {"sequence": "TAAAAGCTTGAGCTTGTCGATG", "sensor-assay potency score (higher = more potent)": -0.777}, {"sequence": "TTGTAAACTCTTCTTCCTCTTT", "sensor-assay potency score (higher = more potent)": -0.271}, {"sequence": "TTTTATTGAAAGAAAATCCTTG", "sensor-assay potency score (higher = more potent)": 0.279}, {"sequence": "TATTTCTTGTATAAACTCCGAG", "sensor-assay potency score (higher = more potent)": -0.0493}, {"sequence": "TATAGTAAAACCAAAATTCAGC", "sensor-assay potency score (higher = more potent)": -0.935}]}, {"molecular_target": "CCDC124", "test": "pooled miR-30 sensor sort-seq; sequence = guide strand", "settings": "shRNA", "values": [{"sequence": "TAGGCGCTGCGTCTCCTTCTTA", "sensor-assay potency score (higher = more potent)": -1.03}, {"sequence": "TTGAGCTTGGAGTCCTCCTCCT", "sensor-assay potency score (higher = more potent)": -0.0303}, {"sequence": "TTGTCGTCGTCCTTCCAGTAGG", "sensor-assay potency score (higher = more potent)": -1.14}, {"sequence": "TTGAGCAGCTGTTTCAGCTGCG", "sensor-assay potency score (higher = more potent)": 0.469}, {"sequence": "TGACGTGTTTGTCGTCGTCCTT", "sensor-assay potency score (higher = more potent)": -0.925}, {"sequence": "TTCTGCTTCTTGGCATCAGCGG", "sensor-assay potency score (higher = more potent)": -0.999}, {"sequence": "TCTGCTTCTTGGCATCAGCGGC", "sensor-assay potency score (higher = more potent)": -1.05}, {"sequence": "TCGTCGTCCTTCCAGTAGGCAT", "sensor-assay potency score (higher = more potent)": -1.51}, {"sequence": "TTCTCTTGTTTGAGCCGCGGCA", "sensor-assay potency score (higher = more potent)": -0.945}]}]}
